Reference: publication PMC11062922 (Nature Chemical Biology, 2023)
Where two headings read alike, the source gives them in different places.

Experiments:
TNK1 = conditions: read-out: apparent Kd, n = 1
TTK = conditions: read-out: apparent Kd, n = 1
[1] = compound concentrations:100 nM and 1000 nM (sheet 'Lestaurtinib' of Supplementary Table 1),run:Lestaurtinib_02437_R3,Plate:MR007
[2] = compound concentrations:100 nM and 1000 nM (sheet 'Lestaurtinib' of Supplementary Table 1),run:Lestaurtinib_02438_R2,Plate:MR008
[3] = compound concentrations:100 nM and 1000 nM (sheet 'Lestaurtinib' of Supplementary Table 1),run:Lestaurtinib_02496_R2,Plate:MR013
[4] = compound concentrations:100 nM and 1000 nM (sheet 'Lestaurtinib' of Supplementary Table 1),run:Lestaurtinib_02566_R1,Plate:MR014
[5] = compound concentrations:100 nM and 1000 nM (sheet 'Lestaurtinib' of Supplementary Table 1),run:Lestaurtinib_02566_R2,Plate:MR014
[6] = compound concentrations:100 nM and 1000 nM (sheet 'Lestaurtinib' of Supplementary Table 1),run:Lestaurtinib_02566_R3,Plate:MR014
[7] = compound concentrations:100 nM and 1000 nM (sheet 'Lestaurtinib' of Supplementary Table 1),run:Lestaurtinib_02572_R2,Plate:MR015
[8] = compound concentrations:100 nM and 1000 nM (sheet 'Lestaurtinib' of Supplementary Table 1),run:Lestaurtinib_02577_R3,Plate:MR016
[9] = compound concentrations:100 nM and 1000 nM (sheet 'Lestaurtinib' of Supplementary Table 1),run:Lestaurtinib_02606_R3,Plate:MR019
[10] = compound concentrations:100 nM and 1000 nM (sheet 'Lestaurtinib' of Supplementary Table 1),run:Lestaurtinib_02624_R1,Plate:MR020
[11] = compound concentrations:100 nM and 1000 nM (sheet 'Lestaurtinib' of Supplementary Table 1),run:Lestaurtinib_02624_R3,Plate:MR020
[12] = compound concentrations:100 nM and 1000 nM (sheet 'Lestaurtinib' of Supplementary Table 1),run:Lestaurtinib_02724_R1,Plate:MR021
[13] = compound concentrations:100 nM and 1000 nM (sheet 'Lestaurtinib' of Supplementary Table 1),run:Lestaurtinib_02748_R2,Plate:MR024
[14] = compound concentrations:100 nM and 1000 nM (sheet 'Lestaurtinib' of Supplementary Table 1),run:Lestaurtinib_02752_R2,Plate:MR025
[15] = compound concentrations:100 nM and 1000 nM (sheet 'Lestaurtinib' of Supplementary Table 1),run:Lestaurtinib_02765_R2,Plate:MR026
[16] = compound concentrations:100 nM and 1000 nM (sheet 'Lestaurtinib' of Supplementary Table 1),run:Lestaurtinib_02765_R3,Plate:MR026
[17] = compound concentrations:100 nM and 1000 nM (sheet 'Lestaurtinib' of Supplementary Table 1),run:Lestaurtinib_02768_R2,Plate:MR028
[18] = compound concentrations:100 nM and 1000 nM (sheet 'Lestaurtinib' of Supplementary Table 1),run:Lestaurtinib_02795_R3,Plate:MR022
[19] = compound concentrations:100 nM and 1000 nM (sheet 'Lestaurtinib' of Supplementary Table 1),run:Lestaurtinib_02802_R1,Plate:MR029
[20] = compound concentrations:100 nM and 1000 nM (sheet 'Lestaurtinib' of Supplementary Table 1),run:Lestaurtinib_03260_R1,Plate:MR033
[21] = compound concentrations:100 nM and 1000 nM (sheet 'Lestaurtinib' of Supplementary Table 1),run:Lestaurtinib_03260_R2,Plate:MR033

Lestaurtinib
potency estimated from few doses (TNK1; [1]): 0.0158 µM
potency estimated from few doses (TNK1; [2]): 0.0654 µM
potency estimated from few doses (TNK1; compound concentrations:100 nM and 1000 nM (sheet 'Lestaurtinib' of Supplementary Table 1),run:Lestaurtinib_02438_R3,Plate:MR008): 0.0713 µM
potency estimated from few doses (TNK1; compound concentrations:100 nM and 1000 nM (sheet 'Lestaurtinib' of Supplementary Table 1),run:Lestaurtinib_02443_R3,Plate:MR009): 0.143 µM
potency estimated from few doses (TNK1; compound concentrations:100 nM and 1000 nM (sheet 'Lestaurtinib' of Supplementary Table 1),run:Lestaurtinib_02473_R2,Plate:MR010): 0.0986 µM
potency estimated from few doses (TNK1; compound concentrations:100 nM and 1000 nM (sheet 'Lestaurtinib' of Supplementary Table 1),run:Lestaurtinib_02482_R3,Plate:MR011): 0.222 µM
potency estimated from few doses (TNK1; compound concentrations:100 nM and 1000 nM (sheet 'Lestaurtinib' of Supplementary Table 1),run:Lestaurtinib_02487_R3,Plate:MR012): 0.0818 µM
potency estimated from few doses (TNK1; [3]): 0.0952 µM
potency estimated from few doses (TNK1; [4]): 0.25 µM
potency estimated from few doses (TNK1; [5]): 0.221 µM
potency estimated from few doses (TNK1; [6]): 0.208 µM
potency estimated from few doses (TNK1; [7]): 0.0534 µM
potency estimated from few doses (TNK1; compound concentrations:100 nM and 1000 nM (sheet 'Lestaurtinib' of Supplementary Table 1),run:Lestaurtinib_02577_R1,Plate:MR016): 0.24 µM
potency estimated from few doses (TNK1; [8]): 0.209 µM
potency estimated from few doses (TNK1; compound concentrations:100 nM and 1000 nM (sheet 'Lestaurtinib' of Supplementary Table 1),run:Lestaurtinib_02584_R3,Plate:MR017): 0.22 µM
potency estimated from few doses (TNK1; compound concentrations:100 nM and 1000 nM (sheet 'Lestaurtinib' of Supplementary Table 1),run:Lestaurtinib_02606_R2,Plate:MR019): 0.0451 µM
potency estimated from few doses (TNK1; [9]): 0.274 µM
potency estimated from few doses (TNK1; [10]): 0.219 µM
potency estimated from few doses (TNK1; [11]): 0.0917 µM
potency estimated from few doses (TNK1; [12]): 0.256 µM
potency estimated from few doses (TNK1; compound concentrations:100 nM and 1000 nM (sheet 'Lestaurtinib' of Supplementary Table 1),run:Lestaurtinib_02724_R3,Plate:MR021): 0.06 µM
potency estimated from few doses (TNK1; [13]): 0.097 µM
potency estimated from few doses (TNK1; compound concentrations:100 nM and 1000 nM (sheet 'Lestaurtinib' of Supplementary Table 1),run:Lestaurtinib_02752_R1,Plate:MR025): 0.245 µM
potency estimated from few doses (TNK1; [14]): 0.209 µM
potency estimated from few doses (TNK1; compound concentrations:100 nM and 1000 nM (sheet 'Lestaurtinib' of Supplementary Table 1),run:Lestaurtinib_02752_R3,Plate:MR025): 0.208 µM
potency estimated from few doses (TNK1; compound concentrations:100 nM and 1000 nM (sheet 'Lestaurtinib' of Supplementary Table 1),run:Lestaurtinib_02765_R1,Plate:MR026): 0.352 µM
potency estimated from few doses (TNK1; [15]): 0.275 µM
potency estimated from few doses (TNK1; [16]): 0.357 µM
potency estimated from few doses (TNK1; compound concentrations:100 nM and 1000 nM (sheet 'Lestaurtinib' of Supplementary Table 1),run:Lestaurtinib_02766_R2,Plate:MR027): 0.0207 µM
potency estimated from few doses (TNK1; compound concentrations:100 nM and 1000 nM (sheet 'Lestaurtinib' of Supplementary Table 1),run:Lestaurtinib_02766_R3,Plate:MR027): 0.0557 µM
potency estimated from few doses (TNK1; [17]): 0.0792 µM
potency estimated from few doses (TNK1; compound concentrations:100 nM and 1000 nM (sheet 'Lestaurtinib' of Supplementary Table 1),run:Lestaurtinib_02768_R3,Plate:MR028): 0.115 µM
potency estimated from few doses (TNK1; [18]): 0.213 µM
potency estimated from few doses (TNK1; [19]): 0.0819 µM
potency estimated from few doses (TNK1; compound concentrations:100 nM and 1000 nM (sheet 'Lestaurtinib' of Supplementary Table 1),run:Lestaurtinib_03172_R2,Plate:MR031): 0.211 µM
potency estimated from few doses (TNK1; compound concentrations:100 nM and 1000 nM (sheet 'Lestaurtinib' of Supplementary Table 1),run:Lestaurtinib_03172_R3,Plate:MR031): 0.0854 µM
potency estimated from few doses (TNK1; compound concentrations:100 nM and 1000 nM (sheet 'Lestaurtinib' of Supplementary Table 1),run:Lestaurtinib_03252_R1,Plate:MR032): 0.243 µM
potency estimated from few doses (TNK1; [20]): 0.279 µM
potency estimated from few doses (TNK1; [21]): 0.258 µM
potency estimated from few doses (TTK; compound concentrations:100 nM and 1000 nM (sheet 'Lestaurtinib' of Supplementary Table 1),run:Lestaurtinib_02339_R1,Plate:MR001): 1.93 µM
potency estimated from few doses (TTK; compound concentrations:100 nM and 1000 nM (sheet 'Lestaurtinib' of Supplementary Table 1),run:Lestaurtinib_02339_R2,Plate:MR001): 0.812 µM
potency estimated from few doses (TTK; compound concentrations:100 nM and 1000 nM (sheet 'Lestaurtinib' of Supplementary Table 1),run:Lestaurtinib_02364_R2,Plate:MR002): 1.82 µM
potency estimated from few doses (TTK; compound concentrations:100 nM and 1000 nM (sheet 'Lestaurtinib' of Supplementary Table 1),run:Lestaurtinib_02364_R3,Plate:MR002): 1.13 µM
potency estimated from few doses (TTK; compound concentrations:100 nM and 1000 nM (sheet 'Lestaurtinib' of Supplementary Table 1),run:Lestaurtinib_02367_R1,Plate:MR003): 0.172 µM
potency estimated from few doses (TTK; compound concentrations:100 nM and 1000 nM (sheet 'Lestaurtinib' of Supplementary Table 1),run:Lestaurtinib_02367_R2,Plate:MR003): 2.19 µM
potency estimated from few doses (TTK; compound concentrations:100 nM and 1000 nM (sheet 'Lestaurtinib' of Supplementary Table 1),run:Lestaurtinib_02422_R1,Plate:MR006): 0.786 µM
potency estimated from few doses (TTK; compound concentrations:100 nM and 1000 nM (sheet 'Lestaurtinib' of Supplementary Table 1),run:Lestaurtinib_02422_R2,Plate:MR006): 1.69 µM
potency estimated from few doses (TTK; compound concentrations:100 nM and 1000 nM (sheet 'Lestaurtinib' of Supplementary Table 1),run:Lestaurtinib_02422_R3,Plate:MR006): 1.63 µM
potency estimated from few doses (TTK; compound concentrations:100 nM and 1000 nM (sheet 'Lestaurtinib' of Supplementary Table 1),run:Lestaurtinib_02437_R1,Plate:MR007): 0.0949 µM
potency estimated from few doses (TTK; [1]): 1.43 µM
potency estimated from few doses (TTK; compound concentrations:100 nM and 1000 nM (sheet 'Lestaurtinib' of Supplementary Table 1),run:Lestaurtinib_02438_R1,Plate:MR008): 0.8 µM
potency estimated from few doses (TTK; [2]): 1.97 µM
potency estimated from few doses (TTK; compound concentrations:100 nM and 1000 nM (sheet 'Lestaurtinib' of Supplementary Table 1),run:Lestaurtinib_02443_R1,Plate:MR009): 1.4 µM
potency estimated from few doses (TTK; compound concentrations:100 nM and 1000 nM (sheet 'Lestaurtinib' of Supplementary Table 1),run:Lestaurtinib_02473_R1,Plate:MR010): 0.95 µM
potency estimated from few doses (TTK; compound concentrations:100 nM and 1000 nM (sheet 'Lestaurtinib' of Supplementary Table 1),run:Lestaurtinib_02496_R1,Plate:MR013): 1.37 µM
potency estimated from few doses (TTK; [3]): 1.41 µM
potency estimated from few doses (TTK; [4]): 0.936 µM
potency estimated from few doses (TTK; [5]): 0.821 µM
potency estimated from few doses (TTK; [6]): 0.717 µM
potency estimated from few doses (TTK; [7]): 1.84 µM
potency estimated from few doses (TTK; compound concentrations:100 nM and 1000 nM (sheet 'Lestaurtinib' of Supplementary Table 1),run:Lestaurtinib_02572_R3,Plate:MR015): 1.44 µM
potency estimated from few doses (TTK; [8]): 1.7 µM
potency estimated from few doses (TTK; compound concentrations:100 nM and 1000 nM (sheet 'Lestaurtinib' of Supplementary Table 1),run:Lestaurtinib_02601_R1,Plate:MR018): 1.37 µM
potency estimated from few doses (TTK; compound concentrations:100 nM and 1000 nM (sheet 'Lestaurtinib' of Supplementary Table 1),run:Lestaurtinib_02601_R2,Plate:MR018): 1.62 µM
potency estimated from few doses (TTK; compound concentrations:100 nM and 1000 nM (sheet 'Lestaurtinib' of Supplementary Table 1),run:Lestaurtinib_02601_R3,Plate:MR018): 1.61 µM
potency estimated from few doses (TTK; [9]): 1.51 µM
potency estimated from few doses (TTK; [10]): 1.43 µM
potency estimated from few doses (TTK; compound concentrations:100 nM and 1000 nM (sheet 'Lestaurtinib' of Supplementary Table 1),run:Lestaurtinib_02624_R2,Plate:MR020): 1.76 µM
potency estimated from few doses (TTK; [11]): 1.43 µM
potency estimated from few doses (TTK; [12]): 1.21 µM
potency estimated from few doses (TTK; compound concentrations:100 nM and 1000 nM (sheet 'Lestaurtinib' of Supplementary Table 1),run:Lestaurtinib_02741_R1,Plate:MR023): 1.34 µM
potency estimated from few doses (TTK; compound concentrations:100 nM and 1000 nM (sheet 'Lestaurtinib' of Supplementary Table 1),run:Lestaurtinib_02741_R2,Plate:MR023): 0.998 µM
potency estimated from few doses (TTK; [13]): 1.15 µM
potency estimated from few doses (TTK; compound concentrations:100 nM and 1000 nM (sheet 'Lestaurtinib' of Supplementary Table 1),run:Lestaurtinib_02748_R3,Plate:MR024): 1.44 µM
potency estimated from few doses (TTK; [14]): 1.24 µM
potency estimated from few doses (TTK; [15]): 1.44 µM
potency estimated from few doses (TTK; [16]): 0.907 µM
potency estimated from few doses (TTK; compound concentrations:100 nM and 1000 nM (sheet 'Lestaurtinib' of Supplementary Table 1),run:Lestaurtinib_02768_R1,Plate:MR028): 2.15 µM
potency estimated from few doses (TTK; [17]): 2.24 µM
potency estimated from few doses (TTK; compound concentrations:100 nM and 1000 nM (sheet 'Lestaurtinib' of Supplementary Table 1),run:Lestaurtinib_02795_R1,Plate:MR022): 1.41 µM
potency estimated from few doses (TTK; [18]): 0.75 µM
potency estimated from few doses (TTK; [19]): 0.996 µM
potency estimated from few doses (TTK; compound concentrations:100 nM and 1000 nM (sheet 'Lestaurtinib' of Supplementary Table 1),run:Lestaurtinib_02802_R2,Plate:MR029): 0.924 µM
potency estimated from few doses (TTK; compound concentrations:100 nM and 1000 nM (sheet 'Lestaurtinib' of Supplementary Table 1),run:Lestaurtinib_02802_R3,Plate:MR029): 1.41 µM
potency estimated from few doses (TTK; compound concentrations:100 nM and 1000 nM (sheet 'Lestaurtinib' of Supplementary Table 1),run:Lestaurtinib_02896_R3,Plate:MR030): 0.953 µM
potency estimated from few doses (TTK; compound concentrations:100 nM and 1000 nM (sheet 'Lestaurtinib' of Supplementary Table 1),run:Lestaurtinib_03252_R2,Plate:MR032): 1.31 µM
potency estimated from few doses (TTK; [20]): 0.896 µM
potency estimated from few doses (TTK; [21]): 1.54 µM
potency estimated from few doses (TTK; compound concentrations:100 nM and 1000 nM (sheet 'Lestaurtinib' of Supplementary Table 1),run:Lestaurtinib_03260_R3,Plate:MR033): 0.806 µM
